The subject of experiment [1] is Plasmodium falciparum Sir2 (PF13_0152, Sir2A). Description: pfSir2 binders on small-molecule microarrays, primary screen, biochemical, small-molecule microarray, 635 nm fluorescence (AID 1098).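 Note: score merges spot fluorescence intensity with its signal-to-noise ratio.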 The following applies: small-molecule microarray binding, fluorescence 635 nm; higher = more signal.
Experiment [2] in a line: small-molecule microarray binders of probe aDKK1, primary screen, biochemical, biotinylated probe, 635/667 nm fluorescence (AID 1099).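 Note: score merges 667nm spot fluorescence with signal to noise across triplicate slides; reference of the scale not given here.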 The following applies: higher = more signal.
The nature of experiment [3]: small-molecule microarray binders of probe aCHRDL2, primary screen, biochemical, biotinylated probe, 635/667 nm fluorescence (AID 1100). The following applies: higher = more signal.
Experiment [4] can be described thus: splicing luciferase reporter signal modulators, primary screen, spliceosome inhibition project, cell-based, HEK293, splice +/- reporter (AID 1101).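 Note: HEK293 cells carrying a splicing-competent luciferase reporter gene; test concentration not given here.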 The following applies: luminescence, 24 h, higher = more signal, called active from +8 up or from −8 down.
Experiment [5] addresses Fibroblast growth factor 10 (Homo sapiens) (UniProt O15520). Description: FGF10 binders on small-molecule microarrays, primary screen, biochemical, small-molecule microarray, 635 nm fluorescence (AID 1102). As to conditions: FGF10 binding, fluorescence 635 nm, higher = more signal.
The subject of experiment [6] is glycogen synthase kinase-3 (GSK3A per assay name; protocol says GSK3B). Description: GSK3 binders on small-molecule microarrays, primary screen, biochemical, small-molecule microarray, 635 nm fluorescence, GSK3A (AID 1103). Note: the record names both GSK3A and GSK3B. The following applies: small-molecule microarray binding, fluorescence 635 nm; higher = more signal.
The target in experiment [7] is Epidermal growth factor receptor (Homo sapiens) (UniProt P00533). Description: EGFR binders on small-molecule microarrays, primary screen, biochemical, small-molecule microarray, 635 nm fluorescence (AID 1104).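 Note: score merges 667 nm emission intensity with spot signal to noise over triplicate slides.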 The following applies: EGFR binding, higher = more signal.
Sequence of Epidermal growth factor receptor (Homo sapiens) (P00533 whole entry, looked up): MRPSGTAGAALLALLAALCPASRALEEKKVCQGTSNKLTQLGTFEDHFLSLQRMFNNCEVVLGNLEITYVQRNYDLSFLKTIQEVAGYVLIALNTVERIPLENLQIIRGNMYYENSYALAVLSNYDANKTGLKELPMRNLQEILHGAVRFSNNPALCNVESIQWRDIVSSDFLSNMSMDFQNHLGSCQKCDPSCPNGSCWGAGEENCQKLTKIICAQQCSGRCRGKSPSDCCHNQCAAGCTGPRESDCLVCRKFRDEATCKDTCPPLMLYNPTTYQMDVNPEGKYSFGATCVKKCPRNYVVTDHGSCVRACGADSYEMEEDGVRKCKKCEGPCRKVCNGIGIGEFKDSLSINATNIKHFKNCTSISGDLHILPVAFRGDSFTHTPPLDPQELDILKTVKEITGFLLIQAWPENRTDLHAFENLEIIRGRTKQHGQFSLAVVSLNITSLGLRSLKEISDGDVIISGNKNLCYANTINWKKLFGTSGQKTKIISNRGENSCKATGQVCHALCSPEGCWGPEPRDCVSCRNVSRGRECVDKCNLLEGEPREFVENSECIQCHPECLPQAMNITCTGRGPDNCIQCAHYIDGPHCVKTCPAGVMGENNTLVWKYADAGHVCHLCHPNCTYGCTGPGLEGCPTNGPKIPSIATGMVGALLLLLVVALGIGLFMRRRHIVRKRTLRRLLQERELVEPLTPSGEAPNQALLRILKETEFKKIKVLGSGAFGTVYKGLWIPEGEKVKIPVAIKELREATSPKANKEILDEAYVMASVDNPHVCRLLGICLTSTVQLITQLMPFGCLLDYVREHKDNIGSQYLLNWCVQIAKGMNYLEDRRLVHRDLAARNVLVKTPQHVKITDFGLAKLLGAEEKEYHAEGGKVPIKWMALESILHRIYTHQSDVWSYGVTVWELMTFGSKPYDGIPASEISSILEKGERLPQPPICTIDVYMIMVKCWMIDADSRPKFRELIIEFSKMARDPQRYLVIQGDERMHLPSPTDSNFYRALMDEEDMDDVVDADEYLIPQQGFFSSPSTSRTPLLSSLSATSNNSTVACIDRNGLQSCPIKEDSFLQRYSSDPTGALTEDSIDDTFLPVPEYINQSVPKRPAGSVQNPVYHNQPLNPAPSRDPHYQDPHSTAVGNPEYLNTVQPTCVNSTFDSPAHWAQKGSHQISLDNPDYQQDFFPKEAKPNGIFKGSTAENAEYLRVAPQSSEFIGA
Experiment [8] deals with Follistatin-related protein 3 (Homo sapiens) (UniProt O95633). Description: FSTL3 binders on small-molecule microarrays, primary screen, biochemical, small-molecule microarray, 635 nm fluorescence (AID 1105).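 Note: score merges emission near 667 nm and signal to noise per printed spot across three slides.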 The following applies: FSTL3 binding, higher = more signal.
Sequence of Follistatin-related protein 3 (Homo sapiens) (O95633 whole entry, looked up): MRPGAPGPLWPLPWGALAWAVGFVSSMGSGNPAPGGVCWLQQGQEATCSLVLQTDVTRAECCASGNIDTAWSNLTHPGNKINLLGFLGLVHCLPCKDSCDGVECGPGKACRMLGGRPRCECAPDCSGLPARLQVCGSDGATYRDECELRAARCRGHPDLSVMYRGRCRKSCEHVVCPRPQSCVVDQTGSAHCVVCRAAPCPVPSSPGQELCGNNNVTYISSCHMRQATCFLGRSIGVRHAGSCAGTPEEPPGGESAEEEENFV
Experiment [9] has as its target Dickkopf-related protein 1 (Homo sapiens) (UniProt O94907). Description: DKK1 binders on small-molecule microarrays, primary screen, biochemical, small-molecule microarray, 635 nm fluorescence scan (AID 1106).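 Note: score merges emission near 667 nm with signal to noise over three replicate slides.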 As to conditions: DKK1 binding, higher = more signal.
Experiment [10] deals with Inhibin beta A chain (activin A). Description: INHBA (activin A) binders on microarrays, primary screen, biochemical, small-molecule microarray, 635 nm fluorescence scan (AID 1107).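 Note: mouse activin A protein probed at 4.33 µg/mL on printed slides; score merges bound-protein fluorescence near 667 nm with spot signal-to-noise.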 The following applies: small-molecule microarray binding, higher = more signal.

The source made the active and inactive calls.

Sequence of Fibroblast growth factor 10 (Homo sapiens) (O15520 whole entry, looked up): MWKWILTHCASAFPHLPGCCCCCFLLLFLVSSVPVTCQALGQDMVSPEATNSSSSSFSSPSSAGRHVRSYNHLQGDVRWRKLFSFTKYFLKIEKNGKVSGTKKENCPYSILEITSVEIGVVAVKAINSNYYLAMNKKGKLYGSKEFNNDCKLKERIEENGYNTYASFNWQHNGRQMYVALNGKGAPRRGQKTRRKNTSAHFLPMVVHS
Sequence of Dickkopf-related protein 1 (Homo sapiens) (O94907 whole entry, looked up): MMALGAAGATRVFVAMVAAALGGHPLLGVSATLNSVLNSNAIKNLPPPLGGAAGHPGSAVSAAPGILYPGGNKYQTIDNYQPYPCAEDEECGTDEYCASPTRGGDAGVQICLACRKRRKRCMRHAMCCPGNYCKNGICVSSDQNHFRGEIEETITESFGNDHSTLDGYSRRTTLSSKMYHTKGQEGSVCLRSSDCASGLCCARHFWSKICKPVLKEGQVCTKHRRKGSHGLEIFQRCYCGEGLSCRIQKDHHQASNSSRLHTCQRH

`CN(C)C(=O)[C@]1(Cc2ccccc2CN=[N+]=[N-])N=C(c2ccc(OCCCO)cc2)O[C@@H]1c1ccccc1`: the composite z-score in [1] is 1.19; in experiment [2] it was 0.161; in experiment [3], 0.821; in [5], 0.647; in experiment [6], 0.497; in experiment [7], -0.19. The composite z-score is -0.202 in experiment [8], -0.147 in experiment [9] and 1.29 in experiment [10]. Further, in experiment [4], the z-score was -1.45 (inactive).

For `COCCOC(=O)N1C(=O)[C@@]2(c3cc(C#CC4=CCCCC4)ccc31)[C@H](c1ccccc1OCCO)N1[C@H](c3ccccc3)[C@H](c3ccccc3)OC(=O)[C@H]1[C@@H]2C(=O)N1CCN(c2ncccn2)CC1`, the composite z-score in experiment [1] is 0.749; in [2] it was -0.149; in experiment [3] it was -0.513; in experiment [5], 0.751; in [6] it was 1.28; in experiment [7] it was 0.502. Also, the figures for the composite z-score in [8], in [9] and in [10] were 1.06, 0.489 and 0.333, respectively. Moreover, the z-score in experiment [4] is -1.46 (inactive).

As to `CCCCC=C[C@@H](NC(=O)OCc1ccccc1Cl)c1ccccc1`, the composite z-score in experiment [1] worked out at 0.732; in experiment [2] it was 1.53; in experiment [3], 1.09; in experiment [5], 0.431; in experiment [6], 1.29; in [7] it was 0.566. Also, the composite z-score in experiment [8] was 1.19; in [9], -0.193; in [10] it was 0.709. The z-score in [4] is 0.233 (inactive).

As for `CN(C)C(=O)[C@@]1(Cc2ccccc2CN=[N+]=[N-])N=C(c2ccc(OCCCO)cc2)O[C@H]1c1ccccc1N=[N+]=[N-]`, the composite z-score in experiment [1] was 1.63; in [2], 0.842; in experiment [3], 1; in experiment [5], 0.884; in experiment [6] it was 0.588; in [7], -0.239. Further, the composite z-score in experiment [8] is 0.724; in [9], -0.451; in experiment [10], 0.987. The z-score in experiment [4] is -0.731 (inactive).

`CC(C)C(O)C1C=CC2C(=O)N(c3ccccc3)C(=O)C2N1Nc1ccccc1` (stereo not given): the composite z-score in [1] is 1.06; in [2], 0.584; in experiment [3], 0.432; in [5], 1.22; in experiment [6] it was 0.0942; in [7], 0.34. In addition, the figures for the composite z-score in experiment [8], in experiment [9] and in experiment [10] were 1.41, -0.0988 and 0.326, respectively. Moreover, in experiment [4], the z-score is -0.307 (inactive).

With `C=CCN1C(=O)[C@]2(CCS(=O)(=O)c3ccccc3)N=C(c3ccc(OCCCO)cc3)O[C@@H]2c2ccccc21`, the composite z-score in experiment [1] is 1.38; in experiment [2], -0.317; in experiment [3] it was 0.7; in experiment [5], 0.732; in experiment [6] it was 1.29; in experiment [7], 0.387. Moreover, the composite z-score was 1.43 in experiment [8], 0.466 in [9] and 1.18 in [10]. In addition, in [4], the z-score was -1.81 (inactive).

On to `CC(C)N1CC=CC23O[C@@H]4C=CCCOC(=O)C4[C@H]2C(=O)N(CCCO)[C@@H]3C1=O` (stereo not given in full), for which the composite z-score was 0.415 in [1]; -0.137 in [2]; 0.0009 in [3]; -0.264 in [5]; -0.322 in experiment [6]; -1.07 in experiment [7]. Further, the composite z-score in experiment [8] is -0.317; in experiment [9] it was -0.183; in experiment [10] it was 0.864. Moreover, in experiment [4], the z-score is -1.38 (inactive).

For the compound `O=C1O[C@@H](c2ccccc2)[C@@H](c2ccccc2)N2[C@@H](c3ccc(OCCO)cc3)[C@]3(C(=O)Nc4ccc(C#CC5=CCCCC5)cc43)[C@@H](C(=O)NC[C@H](O)c3ccccc3)[C@H]12`, the composite z-score in experiment [1] is 0.674; in experiment [2], -0.653; in experiment [3], -0.762; in experiment [5], 1.4; in experiment [6], 1.31; in [7], 0.445. The composite z-score worked out at 1.4 in [8], 0.708 in experiment [9] and 1.07 in experiment [10]. Besides, the z-score in [4] is 0.556 (inactive).

Turning to `CC1CC/C=C\[C@H]2OC34C=CCN(C(C)(C)C)C(=O)[C@H]3N(CCCCCO)C(=O)[C@@H]4C2C(=O)O1` (stereo not given in full), the composite z-score in [1] was 0.261; in experiment [2], -0.27; in experiment [3], 0.2; in [5], -0.899; in experiment [6], -0.696; in [7], -1.08. Moreover, the composite z-score in experiment [8] was -0.852; in [9], -1.16; in [10] it was 0.0607. The z-score in experiment [4] was -0.0565 (inactive).

With `O=C1OCCC/C=C\[C@H]2OC34C=CCN(c5ccc6ccccc6c5)C(=O)[C@H]3N(CCO)C(=O)[C@@H]4C12` (stereo not given in full), the composite z-score in experiment [1] is 1.32; in experiment [2], -0.416; in experiment [3] it was 0.256; in experiment [5] it was -0.654; in [6], -0.785; in [7], -1.83. The composite z-score in experiment [8] was -1.59; in [9] it was -1.09; in [10] it was 0.0621. Besides, the z-score in [4] is -1.07 (inactive).

Regarding `CC(C)C(CO)N1C(=O)[C@@H]2C3C(=O)OCCC/C=C\[C@H]3OC23C=CCN(Cn2nnc4ccccc42)C(=O)[C@@H]13` (stereo not given in full), the composite z-score in experiment [1] was 0.192; in [2], -0.0842; in experiment [3], 0.543; in experiment [5], -0.727; in experiment [6], -0.2; in [7], -0.636. The figures for the composite z-score in experiment [8], in experiment [9] and in experiment [10] were -0.359, -1.13 and 0.223, respectively. In [4], the z-score was 0.323 (inactive).

As for `COc1cc(NN2C(C(O)c3cc(OC)c(OC)c(OC)c3)C=CC3C(=O)N(C)C(=O)C32)cc(OC)c1OC` (stereo not given), the composite z-score was found to be 1.03 in experiment [1]; 0.171 in experiment [2]; 0.318 in [3]; 0.691 in experiment [5]; 0.984 in experiment [6]; 0.347 in experiment [7]. In addition, the composite z-score in experiment [8] is 0.34; in experiment [9], -0.289; in experiment [10] it was 0.93. In addition, the z-score in experiment [4] is 0.255 (inactive).

Turning to `O=C1C2C=CC(C(O)c3cccc(O)c3)N(Nc3ccc([N+](=O)[O-])cc3)C2C(=O)N1c1ccccc1` (stereo not given), the composite z-score is 0.367 in [1]; 0.158 in experiment [2]; 0.451 in [3]; 1.07 in experiment [5]; 0.672 in [6]; 0.254 in [7]. The composite z-score was 0.444 in [8], 0.239 in experiment [9] and 0.199 in [10]. Also, the z-score in experiment [4] is 0.663 (inactive).

As to `CS(=O)(=O)CCOC(=O)C1=CC(c2ccc(CO)cc2)=CC(C2CC2)N(Cc2sc3ccccc3c2Cl)C=C1C(=O)OCCS(C)(=O)=O` (stereo not given), the composite z-score is 0.677 in experiment [1]; 0.251 in [2]; 0.365 in [3]; 0.686 in experiment [5]; 0.519 in [6]; 0.645 in experiment [7]. Moreover, the composite z-score worked out at 1.21 in [8], 0.334 in experiment [9] and 1.63 in experiment [10]. Also, the z-score in experiment [4] is 2.53 (inactive).

Source of the values: PubChem BioAssay.
